According to ChEMBL document CHEMBL3988442, “University of Dundee, Small-Polar-MMV Screening Library” (2021):
In all, about 48,000 compounds went through this assay and about 13,000 (27%) showed an effect of 50% or more. The list shows a part of the results.

Each compound was assayed on Wolbachia pipientis (assay: Anti-Wolbachia Cell-Based Screen). Settings: 5 µM.
Type: functional
Set-up: scale not given: in the data most compounds retested in dose-response had high values

SMILES | Percent Effect [%]
Cc1cnc(N2CC[C@H]3[C@@H]2CCC(=O)N3c2ccccc2)nc1.O=C(O)C(F)(F)F | 112.6
CC(=O)NCCNC(=O)c1cc(Br)c2c(c1)OCCO2 | -14.07
c1cc(-c2nnc([C@H]3CCNC3)o2)ccn1 | -9.06
CCn1c(CN2CCCC(Cn3cncn3)C2)nc2c(F)cccc21 (stereo not given) | -3.133
N#CC1CCCN(c2ncnc3c2CCN(Cc2ccccc2)CC3)C1 (stereo not given) | 115
CCC[C@H]1CN(c2nccc(OC)n2)C[C@@H]1NC(=O)C1CCOCC1 | -2.049
CCc1nc(C)c([C@H]2CN(C)C[C@@H]2C(=O)NCCc2cnccn2)[nH]1 | -9.925
CC1(C)CNC(=O)CN(C(=O)COc2ccccc2)C1 | 99.32
COCCC(=O)Nc1nccn1Cc1ccc(Br)cc1 | -0.6439
CCS(=O)(=O)NCCCNC1CSCCc2ccccc21 (stereo not given) | 1.268
Cc1cc(C)n(-c2ccc(C(C)NS(=O)(=O)CCCS(C)(=O)=O)cc2)n1 (stereo not given) | 5.826
CC(C)OC(=O)N1CCC(c2nnc(Cn3ccnc3)n2C)CC1 | 96.34
COCCN1CCC(CN(CC2CCCO2)C(=O)CNC(C)=O)CC1 (stereo not given) | 106.5
Cc1cc(C)n(CC(=O)N2CCC(c3ccn4nccc4n3)CC2)n1 | 104.2
CCC(CC)C(=O)NCCC(=O)N1CCN(c2ccccn2)CC1 | 117
CCOc1ccc(NC(=O)NCc2cccnc2OCC)cc1 | 105.6
Cc1cnc(NC(=O)N2CCC(N3CCCCC3=O)CC2)s1 | 0.5285
O=C(C[C@H]1[C@H]2CN(C(=O)Cc3ccccn3)C[C@@H]12)Nc1cccnc1 | -5.449
Cn1c(SCc2noc(-c3ccsc3)n2)nnc1C1CCS(=O)(=O)C1 (stereo not given) | -1.02
CCOCCCNC(=O)c1cc(Br)c2c(c1)OCCO2 | -17.45
COC(=O)c1cccc2nc([C@H]3CCN(Cc4ccccc4F)C3)oc12 | 4.5
CC(C)Oc1ncnc2c1CCN(Cc1ccco1)CC2.O=C(O)C(F)(F)F | 2.851
CC(C)N(CCO)C(=O)C1CCC(=O)N(CCc2cccc(F)c2)C1 (stereo not given) | 8.608

SMILES | Percent Effect [%]
CN1CC2(CCN(Cc3cc(Cl)ccc3OCC(=O)O)CC2)OC1=O | -19.61
O=C(NC1CCCN(CCc2ccccc2)C1)c1cnccn1 (stereo not given) | 115.1
O=C(O)C(F)(F)F.O=S(=O)(c1ccccc1)N1CCC2(CCCN2Cc2cccc(Cl)c2)C1 (stereo not given) | -34.27
COCCN1CCCn2c(nc(CNS(C)(=O)=O)cc2=O)C1.O=C(O)C(F)(F)F | 96.89
CC(CC#N)N(C)Cc1ccc(F)cc1C#N (stereo not given) | 3.658
O=C(NCCN1CCCC1)c1nc2c(o1)CN(C(=O)c1cccnc1)C2.O=C(O)C(F)(F)F.O=C(O)C(F)(F)F | -5.766
Cc1nccn1CCCN1CCC(c2nccn2CC2CCC2)CC1 | 81.99
Nc1nnc(CCCNc2ncnc3c2CCN(C(=O)C2CC2)C3)s1 | 2.255
COc1ccc(/C=C/CN2CCCC3(C2)CN(C)C(=O)O3)cc1 (stereo not given) | -36.85
COc1cccc(CN2CCCCC2CN2CCOCC2)c1F (stereo not given) | 24.12
CN(Cc1nccn1CC(F)(F)F)C(=O)c1cccc(N(C)C)c1 | 107.5
Cc1ccc(S(=O)(=O)NCC2CNCCOC2)cc1Cl (stereo not given) | -1.884
CCN(C(c1cccnc1)c1ccc2c(c1)CCC2)S(C)(=O)=O (stereo not given) | -0.855
CSc1nccn1-c1cccc(C(=O)NCCC(=O)NC(C)C)c1 | 87.94
CCNC(=O)NC(C)(C)C(=O)NCc1cccc(N2CC=CC2)c1 | 1.796
O=C(CCCc1ccccn1)NCC(O)c1ccccc1Cl (stereo not given) | 8.067
O=C(c1ccoc1)N1CC[C@@H]2[C@@H](CC1)OCCN2c1cccnc1 | -2.409
COC(=O)[C@H](C)NC(=O)Cc1c(C)nc2c(c1C)c(=O)[nH]n2C | -6.613
CCn1ccc(NC(=O)CCc2c(C)noc2C)n1 | 94.65
Cc1cc(NC(=O)c2ccc(N3CCOCC3)cc2)[nH]n1 | -12.35
Cn1c2c(c(=O)n1C)CN(C(=O)c1cnccn1)CCC2 | 106.7
Cc1nnc(CN(C)CCc2nc(-c3cccc(Cl)c3)no2)n1C | -15.48
CCn1c(C)nnc1CN(C)C1CCN(CCc2ccncc2)C1 (stereo not given) | 1.632

SMILES | Percent Effect [%]
Cc1cccc(C(C(=O)NCc2csc(-c3ncccn3)n2)N(C)C)c1 (stereo not given) | 2.9
CN(Cc1ncnn1C1Cc2ccccc2C1)C1CCS(=O)(=O)C1 (stereo not given) | 124.4
Cc1ccccc1CN1CC[C@H](c2nnc(-c3cncn3C)o2)C1 | 0.6101
Cn1cnc(S(=O)(=O)NCCN2CCCCCC2=O)c1Cl | -2.808
Cn1ccnc1NC[C@@H]1CCC[C@@H]2CN(Cc3nccs3)C[C@@H]21.O=C(O)C(F)(F)F | -0.855
N[C@@H](C(=O)N1CCN(c2ccccc2Cl)C(=O)C1)c1ccccc1 | 1.545
O=C(NCC1(CO)CC1)c1nnn(-c2ccc(F)cc2)c1C1CC1 | -10.21
O=C(C1CCC1)N1CCn2c(COc3ncccn3)nnc2C1 | -0.8888
COc1cc(C(C)NCc2scnc2C)ccc1SC(F)F (stereo not given) | -45.23
CCN1CC(C(=O)N2CCN(c3nsc4ccccc34)CC2)CCC1=O (stereo not given) | 116.3
Cc1ccc(C2CSCCN2C(=O)c2ccsc2)o1 (stereo not given) | 6.011
O=C(NC[C@H]1CC[C@H](c2ccnc3ncnn32)CC1)c1ccccn1 | 132.7
COc1ccc(CN2CCCN(c3cc(C(N)=O)ccn3)CC2)cc1 | 15.11
CCN1CCCc2cc(CN3CCc4c(nc(C)[nH]c4=O)C3)ccc21 | 149.4
CSCC(=O)N1CCc2nc(C)nc(NCc3ccccc3)c2CC1 | -12.22
Cc1cc(C(=O)NC2CCN(c3ncccc3C#N)CC2)no1 | -13.19
CCO[C@@H]1CC[C@H]2[C@H]1OCCN2S(=O)(=O)c1cn(C)cn1 | -10.77
CCCc1nc(CN(CC)C(=O)c2ccc3[nH]cnc3c2)no1 | -17.17
Cc1nc(CCCNC(=O)Nc2cc(F)cc(F)c2)n[nH]1 | 105.8
COc1ccccc1CNC(C)c1ccc2[nH]c(=O)[nH]c2c1 (stereo not given) | 98.3
O=C(O)C(F)(F)F.O=C(c1ccnnc1)N1C[C@@H]2C[C@@H](c3nc(C4CC4)cs3)O[C@@H]2C1 | 114.8
Cc1cnn(CC2CCCN2C(=O)c2cc(C)no2)c1 (stereo not given) | 3.618
Fc1cccc(CNc2cncc(-n3cccn3)n2)c1 | 9.755

SMILES | Percent Effect [%]
COCCN1CCC(NC(=O)Cn2cc(C)c3ccccc32)CC1 | -24.59
Cc1csc(C2(NCc3ccc(OCC(F)F)cc3)CCCC2)n1 | -12.46
CCN(C)CC(C)Cn1cnc(-c2ccccc2)c1C (stereo not given) | 25.31
CN(C)c1ccc(C2CCN(c3cnccn3)CC2)nc1 | 110.3
CC(C)Oc1cccc(Cc2nc3c([nH]2)CCCNC3=O)c1 | 11.57
CCOCCCC(=O)NCc1ccnc(N2CCN(C)CC2)c1 | 8.829
CCc1cnc(N)nc1NCCc1ccc(OC)cc1OC | -3.798
Cc1ncsc1CN1CC[C@H]2OCC[C@@]2(C(=O)N(C)C)C1 | 3.882
CN(C)Cc1nn(C)c2c1CCN(C(=O)c1cccnc1)C2 | 84.36
Cc1ccc(F)c(S(=O)(=O)NCc2cccc(CS(C)(=O)=O)c2)c1 | -5.265
CCc1nnc2n1CC(CNCc1nc(-c3ccsc3)no1)CC2 (stereo not given) | -16.4
CCc1n[nH]c(C(=O)N2CCCC3(CN(C)C(=O)O3)C2)c1C (stereo not given) | -7.274
Cc1cc(NC(=O)c2ccc(N3CCOCC3)c(C)c2)[nH]n1 | 7.693
Cc1cnc(N2CCN(C)CC2)nc1-c1ccnn1C | -36.32
Cn1nnnc1SCCNC(=O)CC1CCc2ccccc21 (stereo not given) | 1.963
CC(C)n1cc(CN2CCCN(C(=O)COC3CCCC3)CC2)cn1 | 98.23
Cc1ccc(N2C[C@H]3OCC[C@H]3[C@H](C(=O)NCc3ccco3)C2)nn1 | 0.2496
CS(=O)(=O)c1ccc(CNC(=O)N2CCC(c3ccccc3)CC2)cc1 | -1.969
O=C(O)C(F)(F)F.O=C(c1cccnc1)N1CCCC2(CCN(c3ccsc3)C2=O)C1 (stereo not given) | 9.95
COc1c(CNCc2nnc3n2CCCCC3)c(C)nn1C.Cl | -7.415
CN(Cc1nnc(C2CC2)n1C)C1CCN(CCc2ccncc2)C1 (stereo not given) | -12.03
